Most compounds without a hit are left out; they make up all but 18% or so of the library.
TDP1 block = inhibitors of human tyrosyl-DNA phosphodiesterase TDP1; Q9NUW8; AID 485290; recombinant TDP1, AlphaScreen DNA substrate cleavage; actives 0.28% (n = 350,000); Potency, µM (series often up to 130 µM), inactives show at the top dose activity change, negative = inhibition, usual class: inhibitors; note: potency is the fitted concentration of half-maximal effect; nearly all actives have a fitted effect of over 40% in size
Target sequence (Q9NUW8 whole entry, looked up): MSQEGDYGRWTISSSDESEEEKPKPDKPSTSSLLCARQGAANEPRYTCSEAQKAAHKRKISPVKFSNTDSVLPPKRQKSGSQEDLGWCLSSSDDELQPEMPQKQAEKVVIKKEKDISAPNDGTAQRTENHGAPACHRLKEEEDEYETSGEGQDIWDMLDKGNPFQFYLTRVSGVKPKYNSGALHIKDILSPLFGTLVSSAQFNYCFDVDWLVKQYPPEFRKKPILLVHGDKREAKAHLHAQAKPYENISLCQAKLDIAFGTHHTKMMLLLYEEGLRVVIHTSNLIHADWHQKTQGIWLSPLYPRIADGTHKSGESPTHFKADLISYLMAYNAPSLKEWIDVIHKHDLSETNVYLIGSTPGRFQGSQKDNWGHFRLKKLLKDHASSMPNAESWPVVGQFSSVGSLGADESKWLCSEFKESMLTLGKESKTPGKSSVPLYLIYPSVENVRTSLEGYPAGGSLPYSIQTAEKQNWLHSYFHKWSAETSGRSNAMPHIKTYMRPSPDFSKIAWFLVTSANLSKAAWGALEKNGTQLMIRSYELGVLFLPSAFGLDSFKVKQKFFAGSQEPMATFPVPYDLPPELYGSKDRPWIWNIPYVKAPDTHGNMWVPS
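Steps: enzyme plus compound, 15 min RT; add biotin/phosphotyrosine-FITC oligonucleotide (15 nM final), react 5 min; add donor/acceptor beads (10 ug/ml final), 10 min; read AlphaScreen. Tdp1 at 1 nM final.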
Six1-Eya2 blk = inhibitors of human Six1/Eya2 interaction; AID 651725; Q15475+O00167; AlphaScreen GST-Six1/His-Eya2 binding, biochemical; hits give low values; actives 0.56% (n = 360,000); activity change, % (no concentration beside the values); in the data active = activity change below about -65%; inconclusive = mostly about -30% to -63%
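Six1/Eya2 binding was read as AlphaScreen signal after compounds were pinned into GST-Six1 plus His-tagged Eya2 (5X stock 250/500 nM) in pH 8.0 Tris/NaCl/TCEP buffer, beads added, then incubated 1 h, 37 C, dark.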
DT40 TDP1 CPT = growth inhibition of DT40 Tdp1-/-;hTDP1 cells with camptothecin (screen for TDP1 inhibitors); chicken DT40 Tdp1-/-;hTDP1 cells + 20 nM CPT, ATP luminescence, 48 h; actives 12% (n = 420,000); Potency, µM (top dose mostly 46.2 µM), inactives show at the top dose activity change, negative = growth inhibition, usual class: inhibitors; AID 686979; note: potency is the fitted concentration of half-maximal effect; nearly all actives have a fitted effect of over 55% in size
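Chicken DT40 Tdp1-/- cells stably complemented with human TDP1 were seeded at 400 cells/well in medium containing 20 nM camptothecin, exposed to pin-transferred compounds, and grown at 37 °C for at least 48 hr. Viability was read as ATP luminescence.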
CtBP-E1A inh = inhibitors of CtBP/E1A interaction; AlphaScreen GST-E1A/His-CtBP binding, 1536-well; hits give low values; activity change, % (no concentration beside the values); actives 0.49% (n = 340,000); AID 651724; in the data active = activity change below about -65%; inconclusive = mostly about -30% to -63%
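GST-E1A and His-tagged CtBP (125 nM each as 5X stock) were preincubated with pin-transferred compound for 2 h at 37 °C in the dark, then glutathione donor and nickel acceptor beads were added for 1 h before AlphaScreen reading.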
DT40 TDP1 no CPT = qHTS for Inhibitors of human tyrosyl-DNA phosphodiesterase 1 (TDP1): qHTS in cells in absence of CPT. AID 686978, 2013. DT40 Tdp1-/- hTDP1 cells, no CPT, ATP luminescence, 48 h. actives 15% (n = 420,000). Potency, µM (titrated, usually from 46.2 µM), without a hit: at the top dose activity change, negative = growth inhibition, hits mostly inhibitors; note: potency is the fitted concentration of half-maximal effect; nearly all actives have a fitted effect of over 55% in size
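A cellular qHTS used chicken DT40 cells lacking endogenous Tdp1 but carrying stably transfected human TDP1. Compounds were applied without camptothecin, and cell growth kinetics were judged by ATP-dependent luminescence after ≥48 hr.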
IL-1B inflam inh = inflammasome signaling inhibition, IL-1 beta readout. THP-1 LPS/ATP IL-1B secretion, AlphaLISA, 16 h; hits give low values. activity change, % at 57.5 µM. actives 4.7% (n = 360,000); in the data active = activity change below about -50%; inconclusive = mostly about -30% to -49%
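THP-1 cells pretreated 1 hr with compounds (up to 57.5 uM final), then stimulated with LPS (250 ng/mL final) plus ATP (1.25 mM final); secreted IL-1B measured by AlphaLISA after 16 hr, decreased signal indicating inhibition.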
The depositor's hits bear a star; ? = inconclusive; / = no result shown; [ ] = remark or other dose. Unless noted, calls come from the whole dose curve; as a rule, active = well fitted curve in the direction sought with a large enough effect; inconclusive = small, poorly fitted or top-dose-only effect, or another doubt; inactive = no such curve, though single readings can be large; an effect the other way counts as inactive or inconclusive. % is set by controls: 0 for no effect and ±100 for the full control effect.

SMILES | TDP1 block | Six1-Eya2 blk | DT40 TDP1 CPT | CtBP-E1A inh | DT40 TDP1 no CPT | IL-1B inflam inh
COc1ccccc1-n1cnc2cc(C(=O)NC3CCCC3)ccc21 | 0.0% | -7.1 | ? | -9.7 | ? | 0.0
CCOC(=O)C1C(=O)C=C(/C=C/c2ccc(N(C)C)cc2)CC1c1ccccc1 (stereo not drawn) | 0.6% | 17.1 | 11.6µM* | 21.5 | ? | 7.9
CC(C)(C)c1cc(OS(C)(=O)=O)ccc1O | 0.0% | -8.4 | 6.6% | / | ? | 12.8
COc1ccccc1N1CCN(C(CNC(=O)C(=O)NCCc2ccccc2)c2cccnc2)CC1 (stereo not drawn) | 0.0% | / | 10.3µM* | / | 8.2µM* | /
O=C(Nc1cccc(NC(=O)c2cncc(Br)c2)c1)c1cncc(Br)c1 | / | -0.4 | 11.6µM* | 2.2 | 4.61µM* | -6.4
O=C(O)c1ccc(/C=N\Nc2ccccn2)cc1 | / | -14.1 | ? | 0.6 | ? | -1.3
COc1ccc(-c2c(=O)n(OC)c3ccccc3[n+]2[O-])cc1OC | / | -28.4 | 11.6µM* | -6.7 | 14.6µM* | -16.4
NC(=O)CC(NC(=O)c1ccc(Br)cc1)c1ccc(NC2CCCCCC2)c([N+](=O)[O-])c1 (stereo not drawn) | / | -6.0 | 16.4µM* | -0.9 | 16.4µM* | 11.9
CCN=c1sc(C(=O)OC)cc(=O)n1CC | 2.3% | 6.1 | -10.9% | 1.3 | -6.8% | -1.9
CC(C)OCCCn1c(=O)c2ccccc2n2c(-c3ccccc3F)nnc12 | 8.6% | / | -25.8% | / | ? | /
CCOC(=O)C1CCCN(C(=O)C2CCCN(S(=O)(=O)c3ccc4c(c3)oc(=O)n4C)C2)C1 (stereo not drawn) | 0.0% | 1.2 | -19.6% | 2.6 | ? | 4.1
COc1ccc(-n2nc3ccc(NC(=O)c4cccc(OCCC(C)C)c4)cc3n2)cc1 | -0.4%[12.3 µM] | / | 18.4µM* | / | 7.31µM* | /
C=CCOn1c(=O)c(-c2ccc(OC)c(OC)c2)[n+]([O-])c2ccccc21 | 4.7% | -5.1 | ? | -5.1 | ? | 5.1
COc1cc(NC(=O)CS(=O)(=O)c2ccccc2)cc(OC)c1OC | 4.4% | -8.2 | -4.5% | 0.6 | -20.8% | -7.8
CCN(CC)C(=O)c1ccc(CS(=O)(=O)Cc2ccccc2)cc1 | / | 0.0 | 1.4% | -2.7 | 4.1% | -4.8
CCCOc1cccc(C2c3c(oc4ccc(F)cc4c3=O)C(=O)N2c2nc(C)c(C(C)=O)s2)c1 (stereo not drawn) | -1.1% | / | 13µM* | / | 14.6µM* | /
CC(=O)c1cccc(NC(=O)N2CCC(C(=O)c3ccc(F)cc3)CC2)c1 | 0.0% | -0.5 | ? | -0.7 | ? | -0.5
CC(C)NC(=O)C1(C)Cc2c(-c3cccc(C(F)(F)F)c3)ccnc2O1 (stereo not drawn) | / | 3.4 | 18.4µM* | 2.0 | 11.6µM* | 26.7
O=C1Nc2cc(C(=O)NCCCN3CCCC3)ccc2S/C1=C\c1ccccc1 | 4.4% | -10.2 | ? | / | 18.4µM* | -8.5
O=C(O)c1ccccc1C(=O)Nc1ccccc1NC(=O)c1ccccc1C(=O)O | / | -1.0 | 16.9% | 4.8 | -17.8% | 12.8
NC(=O)c1cccc(Nc2nc(C(N)CCc3ccccc3)cs2)n1 (stereo not drawn) | / | -23.2 | 2.06µM* | -14.8 | 2.91µM* | 0.0
O=C(Nc1ccc2nc(SCC(=O)N3CCCC3)sc2c1)c1ccccc1F | 5.7% | / | 16.4µM* | / | 16.4µM* | /
CC(=O)Nc1ccc(C=NNc2ccc([N+](=O)[O-])cn2)cc1 | / | -1.9 | 23.1µM* | 2.5 | -25.1% | 9.4
CC(=O)c1c(C)[nH]c(C(=O)OCC(=O)N2c3ccccc3NC(=O)C2(C)C)c1C | 5.6% | -14.1 | 34.8% | -21.5 | ? | 41.4
CCOC(=O)c1cccc(S(=O)(=O)N(CCO)Cc2cc3cc(OC)ccc3[nH]c2=O)c1 | 7.3% | -1.9 | -15.5% | -1.3 | -7.2% | 0.0
COc1ccc(-c2cc3nc(C)c(CCC(=O)NCCc4ccc(Cl)cc4)c(C)n3n2)c(OC)c1 | 3.5% | / | 13µM* | / | 29.1µM* | /
COc1ccc(N2CCN(S(=O)(=O)CCNC(=O)c3ccc(Br)o3)CC2)cc1 | 7.4% | -0.5 | 1.1% | -4.0 | 0.0% | 1.3

High-throughput results deposited in PubChem BioAssay by National Center for Advancing Translational Sciences (NCATS).
